# MITF act: activators of MITF-driven TRPM1 promoter reporter, primary screen, cell-based, SK-MEL-5, luciferase, single point; SK-MEL-5 TRPM1-promoter luciferase, 24 h; % of positive control, neutral wells = 0; activation, % at 12.5 µM; 300,000 tested, 0.75% active; AID 588334, 2011;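 active means mean activation of at least 80% with every replicate also reaching 80%; inconclusive means mean reaches 80% but some replicate falls short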;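 further: 0% = neutral control wells and 100% = parthenolide positive control wells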
# Wnt act: Wnt/beta-catenin pathway activators, primary screen, cell-based, plate reader, single point; Wnt/beta-catenin reporter cell assay, activator; activation, % at 9.35 µM; 300,000 tested, 1.2% active; AID 743398, 2014; in the data active means activation above about 30%, passing the limit was not always enough; inconclusive means no clear call, values can overlap the other calls;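 further: 0% = neutral control wells and 100% = positive control wells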
# Ecoli rRNA inh: reduced GFP signal of wild-type E. coli, primary screen, bacterial rRNA inhibitor project, GFP/RFP fluorescence, OD600, single point; E. coli WT GFP vs humanized-ribosome RFP mutants, 24 h; stronger effect = lower value; DMSO median 0, no signal -100; GFP signal change (wild-type ribosome), % (no concentration beside the values); 350,000 tested, 1.6% active; AID 720706, 2013;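 active means significant combined selectivity score with lowered wild-type GFP, culture density cut under 30%, mutant RFP and density less affected; inactive means any of these conditions unmet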
# esBAF inh: Bmi1 luciferase reporter increase in mESCs, primary screen, esBAF inhibitor project, mouse ES cells, Bmi1 luciferase knock-in, single point. 24 h; 100% = twice the neutral-well signal. reporter increase, % at 12.5 µM. 350,000 tested, 2% active; in the data active means activation above about 40%; inconclusive means no clear call, values can overlap the other calls;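 further: 0% = median of the plate's neutral control wells and 100% = double that signal; a rise in the Bmi1 reporter signal indicates esBAF inhibition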
# AF4-AF9 inh: inhibitors of AF4 peptide binding to AF9, primary screen, biochemical, AlphaScreen, biotin-AF4 peptide, FLAG-AF9, single point; inhibition, % at 10 µM; 350,000 tested, 0.47% active;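 active means every replicate reaching a set inhibition limit, whatever the replicate mean, cut at about 25% in these data; inconclusive means mean inhibition reaches that limit but some replicates miss it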;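 further: 0% = plate neutral control median and 100% = total signal loss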
# Target sequence (P42568 whole entry, looked up): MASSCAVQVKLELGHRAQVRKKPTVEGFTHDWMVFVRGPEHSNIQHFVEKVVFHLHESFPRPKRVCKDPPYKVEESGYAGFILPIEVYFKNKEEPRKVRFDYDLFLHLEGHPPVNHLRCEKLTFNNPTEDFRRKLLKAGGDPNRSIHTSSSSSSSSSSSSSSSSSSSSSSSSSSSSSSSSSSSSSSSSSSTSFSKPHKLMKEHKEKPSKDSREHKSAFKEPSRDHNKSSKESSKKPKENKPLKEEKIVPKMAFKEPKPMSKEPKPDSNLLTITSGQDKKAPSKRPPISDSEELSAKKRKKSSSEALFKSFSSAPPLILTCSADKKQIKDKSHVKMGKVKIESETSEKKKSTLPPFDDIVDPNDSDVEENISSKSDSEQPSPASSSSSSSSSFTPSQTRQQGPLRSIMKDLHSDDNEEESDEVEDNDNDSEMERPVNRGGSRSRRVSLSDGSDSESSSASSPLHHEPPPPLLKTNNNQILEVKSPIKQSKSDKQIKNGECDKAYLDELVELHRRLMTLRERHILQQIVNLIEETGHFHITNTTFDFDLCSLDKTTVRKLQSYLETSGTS
# An asterisk follows results filed as active; ? = inconclusive; · = no result shown. Only some compounds are listed: those with a hit (about 3.7% of all), similar ones and a draw of the others.
SMILES,MITF act,Wnt act,Ecoli rRNA inh,esBAF inh,AF4-AF9 inh
N=c1c2c(n(Cc3ccc(Cl)cc3)c3c1CCC3)CCC2,-60.5,-3.3,-52.5*,-47.8,2.5
Nc1ccc(N2CCN(c3ccc(Cl)c(Cl)c3)CC2)cc1,12.9,-1.1,·,·,27.4*
O=C(CC1CC2CCC1C2)N1CCN(S(=O)(=O)c2ccccc2F)CC1 (stereo not given),0.6,-2.1,-11.2,3.3,0.5
CCn1c(=O)c(C(=O)Nn2c(C)nc3ccccc3c2=O)c(O)c2ccccc21,-9.1,-1.7,·,-6.5,·
CCOc1ccc(NC(=O)C(=S)NC2CCCCC2)cc1,136.2*,-1.1,6.7,·,-3.7
COc1ccccc1C(=O)Nc1ccncc1,2.9,0.6,-5.3,-2.7,-4.8
Cc1cc(C(=O)CSc2ncccn2)c(C)n1-c1cccc(F)c1,34.2,82.5*,·,·,·
CN(C)c1ccc(-c2nnn(CC(=O)Nc3ccc4c(c3)OCCO4)n2)cc1,4.5,-0.9,18.9,·,-1.3
Cc1ccc(S(=O)(=O)N(C)C[C@H]2OCCCC[C@H](C)Oc3ccc(NC(=O)NC(C)C)cc3C(=O)N([C@H](C)CO)C[C@H]2C)cc1,·,·,-3.3,1.0,-1.6
O=C(CCl)Nc1cn(-c2ccccc2)nc1-c1ccccc1,-73.3,11.1,-27.0*,8.5,1.0
CCOc1ccccc1NC(=O)C(C)N1C(=O)c2ccccc2S1(=O)=O (stereo not given),9.7,-4.8,-10.7,·,29.1*
COC(=O)C1=CN(Cc2ccc(OC)cc2)C=C(C(=O)OC)C1c1cccs1,3.0,-0.4,-14.2,·,-12.9
O=C(c1cc(F)ccc1F)C1CCCN(C(=O)CCc2cnccn2)C1 (stereo not given),0.9,-1.6,10.6,·,-0.9
Cc1ccc(C)c(C(=O)COC(=O)C(C)N2C(=O)C3C4CCC(C4)C3C2=O)c1 (stereo not given),-3.3,2.1,-28.6*,6.6,-0.3
CCc1ccc(/C=N/NC(=O)c2c[nH]c3ccccc23)s1,89.3*,?,·,38.0,·
COc1cc(Br)cc(/C=C/c2ccc3cccc(O)c3n2)c1OC,-21.9,1.5,-2.7,9.2,-2.2
Oc1ccc(/C=C/c2ccc3ccccc3n2)cc1,-69.7,-3.4,-47.3,-38.8,3.1
COc1ccccc1NC(=O)Nc1nc2ccc(S(N)(=O)=O)cc2s1,86.8*,20.7,-15.9*,48.2*,1.8
COCCCN1C(=O)C(=O)/C(=C(/O)c2ccc(OC)cc2)C1c1ccc(O)c(OC)c1 (stereo not given),-5.6,·,·,·,·
CC/C(O)=C1\C(=O)CCCC1=NCCc1nc2ccccc2[nH]1,2.1,·,·,·,·
O=C(Nc1cccc(Cl)c1)N1C[C@H]2[C@@H](c3ccccc31)[C@@H](CO)N2Cc1ccccc1Cl,·,·,-11.7,3.0,3.4
O=C(NCc1ccccc1)C(=O)Nc1nc(C23CC4CC(CC(C4)C2)C3)cs1,2.4,-4.8,4.1,·,0.1
CCCCc1nc2cc(C(=O)NC(C)c3cnn(C)c3)ccc2o1 (stereo not given),43.6,18.9,4.8,60.6*,-20.4
CCOC(=O)c1cccc(S(=O)(=O)N(CCO)Cc2cc3cc(OC)ccc3[nH]c2=O)c1,-12.3,-4.5,-17.9*,-3.5,-6.4
C[C@H](CO)N1C[C@H](C)[C@@H](CN(C)S(C)(=O)=O)Oc2ncc(-c3cccnc3)cc2C1=O,·,·,1.6,0.4,-0.9
SMILES,MITF act,Wnt act,Ecoli rRNA inh,esBAF inh,AF4-AF9 inh
CCCN1CCN(CCCNC(=O)C2CCN(c3nnc(-n4cccc4)s3)CC2)CC1,-13.2,·,·,-6.9,·
O/C(=C\c1ccc2ccccc2n1)c1ccc(O)cc1O,20.0,42.8*,-0.1,-30.1,-1.4
CCOc1ccccc1NS(=O)(=O)c1ccc(Br)s1,4.3,-2.7,-21.2*,-2.0,-27.5
COc1ccccc1-c1ccc2c(c1)O[C@H](CN(C)S(=O)(=O)c1ccccc1)[C@H](C)CN([C@H](C)CO)S2(=O)=O,·,·,1.1,5.3,0.4
Cc1cc(C)n2cc(CSc3ccc(Cl)cc3)nc2n1,7.5,6.6,-24.9*,-4.9,3.1
COc1cc(OC)c(OC)cc1/C=C1\CC(C)C/C(=C\c2cc(OC)c(OC)cc2OC)C1=O (stereo not given),-50.1,1.7,-22.3*,-27.9,18.4
COc1ccc2nc(Nc3ccccc3)sc2c1,94.7*,14.2,-20.0,36.8,9.3
Cc1ccc2nc(Cl)c(/C=N/Nc3ccc(C(=O)O)cc3)cc2c1,64.7,42.8*,9.6,21.6,4.6
C[C@H](CO)N1C[C@H](C)[C@@H](CN(C)C(=O)c2ccc(F)cc2)Oc2ncc(C3=CCCC3)cc2C1=O,·,·,-4.2,-1.2,-1.3
COc1ccc(N/N=C(/C(N)=O)C2=NC(C)(C)Cc3ccccc32)cc1,8.5,-0.8,-11.4,·,36.7*
COc1cccc(/C=N/Nc2ccc(Cl)nn2)c1OC,·,16.3,18.3,·,·
COc1ccc(-c2ccc3c(c2)[C@@H]2[C@@H](CCN2C(=O)CN2CCOCC2)[C@@H](CO)N3)cc1,·,·,5.3,48.6*,0.5
COc1ccc(-c2ccc(-c3noc(-c4ccccc4)n3)c(OC)n2)cc1,0.7,2.8,9.2,-4.7,-4.9
Clc1ccc(OCc2nc3ccccc3[nH]2)cc1,88.0*,10.9,-31.8,85.2*,-1.3
Cc1ccc(-c2nnc(-c3cccnc3)o2)cc1,?,27.2,9.6,19.8,-0.7
NC(=O)c1nnsc1Sc1c(C(N)=O)nnn1-c1cccc(N)c1,5.2,-1.7,-27.1*,·,-0.9
c1ccc2nc3c(cc2c1)CCCCC3,29.7,11.1,13.4,·,-4.2
O=C(Cc1ccc(Br)cc1)NC1CCCCC1,31.9,20.1,·,28.8,·
Cc1cc(C(=O)N/N=C/c2ccc(-c3ccc([N+](=O)[O-])cc3Cl)o2)n[nH]1,-10.4,-1.9,-31.8*,-11.6,0.0
CCc1cccc(NC(=S)Nc2cccc3ccccc23)c1,-14.3,9.6,-24.7*,14.5,-3.4
CN(C)c1cccc(C(=O)NNC(=S)NC2CC3CCC2C3)c1 (stereo not given),32.5,2.3,-24.3*,?,6.9
Cc1ccc(CONS(=O)(=O)c2cc(C)ccc2C)cc1,8.7,0.7,-60.0,6.0,-1.8
COc1cccc(-c2cc(C(=O)N3C(C)CCCC3C)no2)c1 (stereo not given),?,·,·,49.1*,·
O=C(Cc1csc(NC(=O)Nc2ccc(Cl)cc2)n1)NCc1ccccn1,58.5,3.0,-22.9,45.1*,3.0
O=C(CSc1nnc(-c2ccncc2)o1)Nc1ccccc1Cl,33.5,-1.5,·,34.5,·
Cc1ccnc(Nc2nc(-c3sc(C)nc3C)cs2)c1,·,1.0,-34.5*,43.0*,5.7
O=C(NNc1nc2ccccc2s1)Nc1ccccc1,79.5,17.5,·,·,-2.4
Cc1cc(NCc2ccccn2)n2ncc(-c3ccccc3)c2n1,·,55.8*,-37.9*,51.5*,·
